What all share (assay): NCI-60 one-dose screen, 48 h (100 = growth as untreated, 0 = no growth, -100 = all killed)
For one test, the system named is NCI-H23 lung. The settings on record: 10 µM unless noted.
The next test deals with NCI-H226 lung. The settings on record: 10 µM unless noted.
The test system of a further test is NCI-H322M lung. The settings on record: 10 µM unless noted.
The test system of another test is HOP-62 NSCLC. The settings on record: 10 µM unless noted.
The test system of the next test is HOP-92 NSCLC. The settings on record: 10 µM.
Another test concerns NCI-H522 lung. The settings on record: 10 µM.
The subject of the next test is A549/ATCC NSCLC. The settings on record: 10 µM unless noted.
The next test deals with 786-0 renal. The settings on record: 10 µM unless noted.
The test system of another test is COLO 205 colon. The settings on record: 10 µM unless noted.
The next test deals with DU-145 prostate. The settings on record: 10 µM unless noted.
Another test has as its system K-562 leukemia. The settings on record: 10 µM unless noted.
A further test concerns MALME-3M melanoma. The settings on record: 10 µM unless noted.
Another test has as its system MDA-MB-231 breast. The settings on record: 10 µM unless noted.
In another test the test system is SF-268 CNS. The settings on record: 10 µM unless noted.
Another test has as its system SF-295 CNS. The settings on record: 10 µM unless noted.
The subject of a further test is SF-539 CNS. The settings on record: 10 µM unless noted.
A further test concerns UACC-257 melanoma. The settings on record: 10 µM unless noted.
The next test deals with M14 melanoma. The settings on record: 10 µM unless noted.
In the next test the test system is RXF 393 renal. The settings on record: 10 µM unless noted.

The source of these data is PubChem BioAssay (NCI).

About 83,000 compounds went through this panel and 20% of them were active in at least one assay; those are over-represented in the sample as a whole.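 For each line, cells grew in 96-well plates with the test compound present at a single concentration for 48 hours.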 Values without a mark were called inactive. Active and inactive are the calls of the source. Rule for the calls: active = growth percent below 10; inactive = the rest.

In the case of `CC(=O)C(CO)C(=O)Nc1ccccc1` (centres undefined), the growth is 103% with NCI-H23 lung; 96.9% in the test on NCI-H226 lung; 85.9% in the test with NCI-H322M lung; 93.3% with HOP-62 NSCLC; 96.6% with HOP-92 NSCLC; 82.3% in the test with NCI-H522 lung. Moreover, the growth was 93.6% with A549/ATCC NSCLC; 96.8% with 786-0 renal; 99.5% in the test on COLO 205 colon; 112% in the test with DU-145 prostate; 102% in the test on K-562 leukemia; 109% in the test with MALME-3M melanoma. The growth in the test with MDA-MB-231 breast is 102%; with SF-268 CNS, 107%; with SF-295 CNS, 107%; with SF-539 CNS, 95.4%; in the test on UACC-257 melanoma it was 85.7%; in the test on M14 melanoma, 99.5%.

For `COc1ccc(/C(=C(\c2ccccc2)[N+](=O)[O-])c2ccc(OCCN3CCCC3)cc2)cc1`, the growth was 74.9% with NCI-H23 lung; 72.8% in the test on NCI-H226 lung; 87.2% with NCI-H322M lung; 94.1% with HOP-62 NSCLC; 59.5% in the test on HOP-92 NSCLC; 83.7% in the test on NCI-H522 lung. Moreover, the growth with A549/ATCC NSCLC is 78.4%; in the test on 786-0 renal, 15.2%; in the test on COLO 205 colon it was 8.89% (active); in the test with DU-145 prostate it was 89.3%; with K-562 leukemia it was 13.7%; in the test with MALME-3M melanoma it was -7.32% (active). Further, the growth in the test on MDA-MB-231 breast was 55%; in the test with RXF 393 renal, 25%; with SF-268 CNS, 84.4%; in the test with SF-295 CNS, 31.9%; in the test with SF-539 CNS it was 28.6%; in the test on UACC-257 melanoma it was -26.1% (active). The growth with M14 melanoma was -73.4% (active).

As to `CCS(=O)(=O)N[C@@H]1O[C@H](COC(C)=O)C(OC(C)=O)[C@H](OC(C)=O)C1OC(C)=O` (some centres undefined), the growth was 102% in the test on NCI-H23 lung; 109% in the test with NCI-H226 lung; 115% with NCI-H322M lung; 87.8% in the test on HOP-62 NSCLC; 95.4% in the test on HOP-92 NSCLC; 83.7% in the test on NCI-H522 lung. Moreover, the growth in the test on A549/ATCC NSCLC was 88.7%; in the test with 786-0 renal it was 104%; in the test with COLO 205 colon it was 113%; in the test with DU-145 prostate, 105%; with K-562 leukemia it was 99.4%; in the test with MALME-3M melanoma it was 115%. In addition, the growth with MDA-MB-231 breast is 110%; in the test with RXF 393 renal, 88.1%; with SF-268 CNS, 94.4%; with SF-295 CNS, 111%; in the test on SF-539 CNS, 95.1%; in the test on M14 melanoma, 109%.

In the case of `N#CC1=C(N2CCOCC2)NC2c3ccccc3Sc3ccccc3N2C1=N` (centres undefined), the growth in the test on NCI-H23 lung was 99%; in the test with NCI-H226 lung, 94.5%; with NCI-H322M lung, 117%; in the test with HOP-62 NSCLC, 78.3%; in the test on HOP-92 NSCLC, 84.5%; with NCI-H522 lung it was 83.6%. Moreover, the growth in the test with A549/ATCC NSCLC was 103%; in the test on 786-0 renal, 104%; in the test on COLO 205 colon it was 96.8%; in the test with DU-145 prostate, 98.4%; with K-562 leukemia it was 117%; in the test on MALME-3M melanoma, 103%. Also, the growth in the test on MDA-MB-231 breast was 98.7%; with RXF 393 renal, 90.7%; with SF-268 CNS, 91.8%; in the test on SF-295 CNS it was 116%; with SF-539 CNS, 89.7%; in the test with UACC-257 melanoma it was 108%. In the test on M14 melanoma, the growth is 98.9%.

In the case of `O=C(/C=C\c1ccc(NCc2ccc(C(=O)O)cc2)cc1)CCl`, the growth is 94.3% in the test on NCI-H23 lung; 111% in the test on NCI-H226 lung; 97% in the test on NCI-H322M lung; 75.1% in the test on HOP-62 NSCLC; 99.7% in the test on HOP-92 NSCLC; -78.1% (active) in the test with NCI-H522 lung. The growth in the test with A549/ATCC NSCLC is 100%; in the test on 786-0 renal it was 90.4%; in the test on COLO 205 colon it was 78.6%; in the test on DU-145 prostate it was 112%; in the test with K-562 leukemia, 9.08% (active); in the test on MALME-3M melanoma, 88.8%. Besides, the growth in the test on MDA-MB-231 breast is 91.4%; in the test on RXF 393 renal, 65.2%; with SF-268 CNS, 74%; in the test on SF-295 CNS, 96.4%; in the test with SF-539 CNS, 95%; in the test with UACC-257 melanoma it was 85.6%. Moreover, the growth with M14 melanoma was 90.7%.

As to `CCC(C)(C)c1ccc(OCCCCCCN2CCN(c3ccc(C)c(Cl)c3)CC2)cc1`, the growth is 62.3% in the test on NCI-H23 lung; 73.7% with NCI-H226 lung; 88.3% in the test with NCI-H322M lung; 98.3% in the test on HOP-62 NSCLC; 82.6% in the test with HOP-92 NSCLC; 84.6% in the test on NCI-H522 lung. The growth was 97% with A549/ATCC NSCLC; 95.7% in the test on 786-0 renal; 91.4% in the test with COLO 205 colon; 86% with DU-145 prostate; 78.4% in the test with K-562 leukemia; 86.7% in the test with MALME-3M melanoma. Further, the growth was 115% in the test with MDA-MB-231 breast; 95.6% in the test with RXF 393 renal; 82.5% in the test on SF-268 CNS; 85.7% in the test with SF-295 CNS; 98.6% in the test with SF-539 CNS; 110% in the test on UACC-257 melanoma. The growth in the test on M14 melanoma is 93.7%.

For `COc1ccc2cc(C(C)C(=O)Nc3ccc(S(=O)(=O)Nc4cc(C)on4)cc3)ccc2c1` (centres undefined), the growth was 101% with NCI-H23 lung; 106% in the test with NCI-H226 lung; 108% with NCI-H322M lung; 88.5% with HOP-62 NSCLC; 102% with HOP-92 NSCLC; 89.7% with NCI-H522 lung. The growth was 86.2% with A549/ATCC NSCLC; 102% in the test with 786-0 renal; 115% in the test with COLO 205 colon; 115% with DU-145 prostate; 95% in the test on K-562 leukemia; 115% in the test with MALME-3M melanoma. Besides, the growth is 117% with MDA-MB-231 breast; 92% in the test on RXF 393 renal; 100% with SF-268 CNS; 105% in the test with SF-295 CNS; 97.4% with SF-539 CNS; 103% with M14 melanoma.

On to `Oc1ccc([S+](c2ccc(O)cc2)c2ccc(O)cc2)cc1`, for which the growth was 106% with NCI-H23 lung; 88.3% in the test with NCI-H226 lung; 95.3% in the test on NCI-H322M lung; 94.3% with HOP-62 NSCLC; 92.2% in the test with HOP-92 NSCLC; 112% with NCI-H522 lung. For the same compound, the growth is 98.7% with A549/ATCC NSCLC; 106% in the test on 786-0 renal; 102% in the test on COLO 205 colon; 120% with DU-145 prostate; 94.7% with K-562 leukemia; 106% in the test on MALME-3M melanoma. For the same compound, the growth is 117% with MDA-MB-231 breast; 94.6% in the test on RXF 393 renal; 114% in the test on SF-268 CNS; 96% with SF-295 CNS; 98.9% in the test with SF-539 CNS; 98.4% with UACC-257 melanoma. Moreover, in the test with M14 melanoma, the growth is 105%.
